Test [1] can be described thus: antimalarial activity against Dd2 strain (AID 2302;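 active = growth inhibition above 50% at the single 2 µM test dose, taken to imply half-maximal potency below 2 µM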;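 also: 0% = DMSO untreated growth and 100% = chloroquine plus artemisinin killed control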). The conditions noted are these: P. falciparum Dd2 in RBCs, LDH growth readout, 72 h; at 2 µM; stronger effect = higher value.
Test [2] has as its target L-lactate dehydrogenase (Plasmodium falciparum (isolate CDC / Honduras)) (UniProt Q27743). The test can be described thus: PfLDH activity inhibition – cell lysate, 3D7 strain, counter-screen for P. falciparum growth inhibition project (AID 2304).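 Also: 0% = vehicle and 100% = reference inhibitor.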 The conditions noted are these: P. falciparum 3D7 crude extract, LDH APAD/NBT absorbance; at 2 µM; stronger effect = higher value.
Test [3] is described as follows: inhibition of 3D7 malaria parasite growth – strain 3D7 (AID 2306).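 Also: 0% = DMSO wells and 100% = chloroquine plus artemisinin control wells.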 The conditions noted are these: P. falciparum 3D7 erythrocytic growth, LDH absorbance, 72 h; at 2 µM; stronger effect = higher value.
Test [4] is described as follows: liver-stage malaria parasite growth inhibition, primary screen, cell-based, HepG2, luciferase luminescence, HepG2 viability (AID 624349; in the data active = parasite load remaining mostly below about 12%, no sharp cut-off; inactive = mostly above about 10%;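 also: 100% = mean of DMSO negative control wells on the same plate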). The conditions noted are these: P. berghei liver stage in HepG2, luciferase luminescence, concentration not given here; parasite load remaining: stronger effect = lower value; viability: measured here: HepG2 viability without parasites.
The target in test [5] is Calcium-dependent protein kinase 1 (Plasmodium falciparum (isolate 3D7)) (UniProt P62344). Kind of test: PfCDPK1 kinase inhibitors, biochemical, TCAMS library (AID 1159585; cut-off not given, nearly all actives have IC50 up to about 0.98 µM;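 also: inhibitors leave more ATP so luminescence rises with inhibition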). To be noted: recombinant PfCDPK1, Kinase-Glo ATP depletion luminescence.
The target of test [6] is Plasmodium falciparum protein kinase 6 (PK6, PF3D7_1337100) (UniProt Q8IDW1). Kind of test: PfPK6 kinase inhibitors, biochemical, TCAMS library (AID 1159586). The conditions noted are these: recombinant PfPK6, Kinase-Glo ATP depletion luminescence. Background: Kinase-Glo measures the ATP left after a reaction by luminescence.
The target in test [7] is Protein kinase 7 (PK7), Plasmodium falciparum 3D7 (PF3D7_0213400) (UniProt Q7YTF7). Kind of test: inhibition of Plasmodium PK7 catalytic activity – biochemical, TCAMS antimalarial set, Kinase-Glo luminescence (AID 1159587). The conditions noted are these: recombinant PfPK7, Kinase-Glo ATP depletion luminescence.
Test [8] addresses Calcium-dependent protein kinase 4 (Plasmodium falciparum (isolate 3D7)) (UniProt Q8IBS5). Kind of test: PfCDPK4 kinase inhibitors, biochemical, TCAMS library (AID 1159588; cut-off not given, nearly all actives have IC50 up to about 0.91 µM). To be noted: recombinant PfCDPK4, Kinase-Glo ATP depletion luminescence.
A short description of test [9]: growth inhibition of DIPG glioma cells, dose response, cell-based, SU-DIPG-XIII, MIPE5.0, CellTiter-Glo, qHTS (AID 1347064; cut-off not given, nearly all actives have AC50 up to about 23 µM;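 as to AC50: cells exposed to compound for 48 hours before the viability read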). The conditions noted are these: SU-DIPG-XIII viability, CellTiter-Glo ATP luminescence. On the technique in general: Cellular ATP, detected with luciferase, serves as a proxy for viable cell number.
The subject of test [10] is Neuropilin-2 / VEGF-C interaction (human). The test can be described thus: inhibitors of NRP2–VEGF-C binding, biochemical, microplate binding format, z-score (AID 743281). To be noted: microplate NRP2/VEGF-C binding assay; stronger effect = lower value.
Test [11] in a line: viability loss in pontine glioma line – cell-based, SU-DIPG-XXV, MIPE5.0, CellTiter-Glo, qHTS, dose response (AID 1347065; cut-off not given, nearly all actives have AC50 up to about 26 µM;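 also: cells exposed to compound for 48 hours before ATP readout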). The conditions noted are these: CellTiter-Glo ATP luminescence.
In test [12] the test system is Aerobactin synthetase IucA (Klebsiella pneumoniae). Kind of test: IucA aerobactin synthetase inhibitors, biochemical, Tocris library, absorbance (AID 1345561).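 Also: 100% = enzyme without compound and 0% = no enzyme.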 To be noted: purified IucA enzyme assay, absorbance (OD) read-out; stronger effect = lower value;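 tested at 8 µM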.
Test [13] deals with ATP-dependent translocase ABCB1 (Homo sapiens) (UniProt P08183). The test can be described thus: MDR1 (ABCB1) efflux transporter inhibition, cell-based (AID 377; in the data active = fluorescence slope change above about 50%). To be noted: MDR1-expressing cells, fluorescent substrate accumulation slope; stronger effect = higher value; concentration not given here.
Test [14] can be described thus: CRL2098 osteosarcoma cell growth inhibition, synergistic combos for chromothripsis tumors, BGB or cisplatin IC20 combos (AID 1671454; in the data active = inhibition above about 80%;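 also: cells exposed for 96 h before readout; 0% = vehicle DMSO and 100% = killing by high DMSO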). The conditions noted are these: CRL2098 osteosarcoma cells, drug combinations, stronger effect = higher value.
A short description of test [15]: HD-MB03 medulloblastoma cell growth inhibition, synergistic combos for chromothripsis tumors, BGB or cisplatin IC20 combos (AID 1671455; in the data active = inhibition above about 83%;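 also: 0% = vehicle DMSO and 100% = high DMSO as cytotoxic control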). The conditions noted are these: HD-MB03 medulloblastoma cells, stronger effect = higher value.
A short description of test [16]: UWB1.289 ovarian carcinoma cell growth inhibition, synergistic combos for chromothripsis tumors, BGB or cisplatin combos (AID 1671456; in the data active = inhibition above about 80%;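 also: cells exposed to compound for four days; 0% = vehicle DMSO and 100% = killing by high DMSO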). To be noted: UWB1.289 ovarian carcinoma cells, stronger effect = higher value.
Test [17] is described as follows: LFS_MB_2R medulloblastoma cell growth inhibition, synergistic combos for chromothripsis tumors, cisplatin combos (AID 1671457; in the data active = inhibition above about 80%;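 also: cells exposed to compound for four days before readout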). To be noted: LFS_MB_2R medulloblastoma cells, stronger effect = higher value.
Test [18] in a line: UWB1.289_BRCA1 ovarian cancer growth, cell-based, BGB or cisplatin combinations (AID 1671459; in the data active = inhibition above about 80%). To be noted: UWB1.289 BRCA1 ovarian carcinoma, drug combinations, stronger effect = higher value.
Test [19] in a line: human astrocyte viability loss, single and combined drugs, cytotoxicity control for chromothriptic childhood tumor combination screen, cell-based, BGB or cisplatin IC20 combos (AID 1671460; in the data active = inhibition above about 80%;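 also: cells exposed to compounds for 96 hours before viability readout; 0% = vehicle and 100% = killing control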). To be noted: Human astrocytes, drug combinations, stronger effect = higher value.
Test [20] in a line: modifiers of HSF1 nuclear foci, imaging, Selleck Cancer Library (AID 1347162; in the data active = plate-normalised HSF1 focus index below about 0.46). To be noted: human cells, at 10 µM; SSMD: measured here: HSF1 foci SSMD mean; cell count: measured here: cell number; plate-normalised HSF1 focus index: stronger effect = lower value.

Where “and” joins values, the source holds several entries; their conditions need not be identical. Identical values can stand only once. Results filed as inconclusive are left out. For part of these data: Results with a measured potency or affinity are listed apart. Calls of active or inactive are those of the source. Unless noted, no rule for the calls is given here.

A word on the inhibition: it is the relative decrease from the control value, in per cent. Broadly, the viability is a read-out of living cells in per cent, often relative to untreated cells. A word on the AC50: it is the concentration giving half of the maximal activity seen. By remaining activity is commonly meant the signal under treatment as a percentage of the control signal.

Chain of ATP-dependent translocase ABCB1 (Homo sapiens) (P08183 whole entry, looked up): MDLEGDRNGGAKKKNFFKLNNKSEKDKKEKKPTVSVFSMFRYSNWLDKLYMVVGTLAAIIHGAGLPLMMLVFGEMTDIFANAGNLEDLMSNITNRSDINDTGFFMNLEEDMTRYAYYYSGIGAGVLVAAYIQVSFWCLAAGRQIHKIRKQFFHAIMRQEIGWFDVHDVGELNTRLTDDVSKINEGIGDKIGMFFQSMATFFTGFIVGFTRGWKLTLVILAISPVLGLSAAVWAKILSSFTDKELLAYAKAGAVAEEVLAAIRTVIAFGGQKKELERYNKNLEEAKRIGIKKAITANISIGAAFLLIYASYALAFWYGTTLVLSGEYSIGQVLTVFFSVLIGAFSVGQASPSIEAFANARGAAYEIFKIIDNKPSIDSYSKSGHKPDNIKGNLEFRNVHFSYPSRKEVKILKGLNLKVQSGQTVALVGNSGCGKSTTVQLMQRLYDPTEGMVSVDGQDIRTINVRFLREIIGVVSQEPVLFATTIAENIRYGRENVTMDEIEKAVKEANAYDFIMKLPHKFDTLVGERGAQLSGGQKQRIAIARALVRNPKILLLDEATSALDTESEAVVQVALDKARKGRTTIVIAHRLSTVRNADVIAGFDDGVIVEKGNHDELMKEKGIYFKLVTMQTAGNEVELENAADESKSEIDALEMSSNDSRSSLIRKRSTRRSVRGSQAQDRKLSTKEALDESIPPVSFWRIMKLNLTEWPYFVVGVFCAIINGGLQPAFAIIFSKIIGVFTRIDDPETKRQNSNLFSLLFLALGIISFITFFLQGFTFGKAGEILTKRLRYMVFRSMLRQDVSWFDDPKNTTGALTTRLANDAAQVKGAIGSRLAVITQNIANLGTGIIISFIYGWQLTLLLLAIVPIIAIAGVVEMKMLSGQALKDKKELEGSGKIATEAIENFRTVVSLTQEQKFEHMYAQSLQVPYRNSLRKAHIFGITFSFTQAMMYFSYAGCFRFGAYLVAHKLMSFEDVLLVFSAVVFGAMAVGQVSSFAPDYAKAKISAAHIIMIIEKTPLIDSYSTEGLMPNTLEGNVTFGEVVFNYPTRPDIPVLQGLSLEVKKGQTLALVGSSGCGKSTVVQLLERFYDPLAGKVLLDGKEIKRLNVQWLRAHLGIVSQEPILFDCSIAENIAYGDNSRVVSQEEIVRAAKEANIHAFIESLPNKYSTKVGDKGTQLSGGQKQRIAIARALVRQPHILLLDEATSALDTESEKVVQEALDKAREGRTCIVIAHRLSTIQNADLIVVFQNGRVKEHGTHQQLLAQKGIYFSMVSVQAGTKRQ
Chain of L-lactate dehydrogenase (Plasmodium falciparum (isolate CDC / Honduras)) (Q27743 whole entry, looked up): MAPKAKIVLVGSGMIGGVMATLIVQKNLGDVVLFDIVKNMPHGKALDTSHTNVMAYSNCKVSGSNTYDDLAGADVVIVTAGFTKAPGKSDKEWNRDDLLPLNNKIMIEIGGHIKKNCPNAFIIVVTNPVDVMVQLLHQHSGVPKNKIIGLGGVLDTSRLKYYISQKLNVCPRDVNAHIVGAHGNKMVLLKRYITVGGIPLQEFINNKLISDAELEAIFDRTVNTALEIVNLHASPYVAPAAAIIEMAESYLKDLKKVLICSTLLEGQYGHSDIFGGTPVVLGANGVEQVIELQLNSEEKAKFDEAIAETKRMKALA
Chain of Calcium-dependent protein kinase 1 (Plasmodium falciparum (isolate 3D7)) (P62344 whole entry, looked up): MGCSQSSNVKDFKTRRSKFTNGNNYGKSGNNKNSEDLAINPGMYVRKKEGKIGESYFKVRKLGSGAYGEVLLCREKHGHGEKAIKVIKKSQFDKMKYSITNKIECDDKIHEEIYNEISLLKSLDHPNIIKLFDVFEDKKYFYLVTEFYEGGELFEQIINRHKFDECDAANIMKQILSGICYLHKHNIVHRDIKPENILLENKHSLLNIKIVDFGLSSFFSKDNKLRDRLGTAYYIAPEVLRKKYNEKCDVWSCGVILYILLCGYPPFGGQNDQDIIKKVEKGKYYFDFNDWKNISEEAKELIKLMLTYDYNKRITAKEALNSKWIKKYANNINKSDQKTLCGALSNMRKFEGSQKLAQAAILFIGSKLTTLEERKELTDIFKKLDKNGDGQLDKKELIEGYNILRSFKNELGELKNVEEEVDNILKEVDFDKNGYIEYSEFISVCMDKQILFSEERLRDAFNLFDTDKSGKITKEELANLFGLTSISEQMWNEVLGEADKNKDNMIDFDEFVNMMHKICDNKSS
Chain of Calcium-dependent protein kinase 4 (Plasmodium falciparum (isolate 3D7)) (Q8IBS5 whole entry, looked up): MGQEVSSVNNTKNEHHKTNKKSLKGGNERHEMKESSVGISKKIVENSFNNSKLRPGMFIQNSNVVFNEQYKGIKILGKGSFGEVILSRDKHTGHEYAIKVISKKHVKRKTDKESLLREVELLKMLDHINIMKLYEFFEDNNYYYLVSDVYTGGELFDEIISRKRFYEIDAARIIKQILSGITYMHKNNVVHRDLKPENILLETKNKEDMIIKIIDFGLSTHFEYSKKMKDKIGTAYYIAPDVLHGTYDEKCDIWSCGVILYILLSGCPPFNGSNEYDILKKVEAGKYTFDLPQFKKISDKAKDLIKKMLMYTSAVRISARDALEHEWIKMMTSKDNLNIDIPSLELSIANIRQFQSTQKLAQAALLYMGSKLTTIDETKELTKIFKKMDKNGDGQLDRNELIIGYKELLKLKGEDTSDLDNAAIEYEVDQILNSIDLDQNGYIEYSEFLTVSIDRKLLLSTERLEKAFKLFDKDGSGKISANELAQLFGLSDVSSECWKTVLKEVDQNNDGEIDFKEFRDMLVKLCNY
Chain of Plasmodium falciparum protein kinase 6 (PK6, PF3D7_1337100) (Q8IDW1 1-305): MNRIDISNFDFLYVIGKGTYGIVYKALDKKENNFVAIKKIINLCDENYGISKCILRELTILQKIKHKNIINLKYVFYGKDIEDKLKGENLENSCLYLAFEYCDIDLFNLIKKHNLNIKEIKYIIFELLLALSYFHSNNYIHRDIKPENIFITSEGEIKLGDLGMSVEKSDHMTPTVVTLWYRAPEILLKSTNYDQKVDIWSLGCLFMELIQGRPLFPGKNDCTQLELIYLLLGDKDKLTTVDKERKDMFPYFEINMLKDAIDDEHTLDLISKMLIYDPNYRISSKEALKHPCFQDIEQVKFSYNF
Chain of Protein kinase 7 (PK7), Plasmodium falciparum 3D7 (PF3D7_0213400) (Q7YTF7 1-343): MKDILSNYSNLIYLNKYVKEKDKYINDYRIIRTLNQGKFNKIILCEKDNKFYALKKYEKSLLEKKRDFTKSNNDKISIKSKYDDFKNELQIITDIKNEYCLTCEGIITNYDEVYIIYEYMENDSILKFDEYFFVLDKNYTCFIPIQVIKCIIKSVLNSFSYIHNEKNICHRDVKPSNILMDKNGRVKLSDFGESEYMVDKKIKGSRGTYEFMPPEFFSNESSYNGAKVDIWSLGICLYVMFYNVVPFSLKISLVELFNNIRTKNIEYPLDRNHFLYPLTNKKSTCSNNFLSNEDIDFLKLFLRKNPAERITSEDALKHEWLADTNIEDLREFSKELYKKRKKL

With `CCN(CCO)CCCC(C)Nc1ccnc2cc(Cl)ccc12` (stereo unspecified), the results for the growth inhibition in test [1] and in test [3] were 0% (inactive) and 99% (active), respectively. Besides, the inhibition in test [2] was -1% (inactive). Moreover, the parasite load remaining in [4] is 156% (inactive) and 84.1% (inactive). The viability in test [4] is 88.4% and 102%. For the same compound, the outcome in test [5], in test [6], in test [7], in [8] and in [9] was inactive.

For the compound `CCCCCN=C(N)N/N=C/c1c[nH]c2ccc(OC)cc12`, the growth inhibition in [1] was 2% (inactive); in test [3], 86% (active). The inhibition in test [2] is -6% (inactive). In test [4], the parasite load remaining was 142% (inactive) and 119% (inactive). Also, the viability in test [4] was 84.9% and 86.2%. Also, the call in test [10], in [5], in [6], in test [7] and in test [8] was inactive. The AC50 in test [9] was 13.2 µM (active); in test [11] it was 14.8 µM (active).

`CN1C(C(=O)Nc2ccccn2)=C(O)c2ccccc2S1(=O)=O`: the z-score in [10] is -1.26 (inactive). For the same compound, in test [12], the remaining activity was 127% (inactive). Also, the outcome in test [9] and in test [11] was inactive.

For the compound `NS(=O)(=O)c1cc(C2(O)NC(=O)c3ccccc32)ccc1Cl` (stereo unspecified), the fluorescence slope change in test [13] is 22.1% (inactive).

In the case of `COC1=CC(=O)C[C@@H](C)[C@]12Oc1c(Cl)c(OC)cc(OC)c1C2=O`, in test [4], the parasite load remaining was 86.5% (inactive) and 55.9% (inactive) and 116% (inactive); the viability is 139% and 48% and 184%.

Consider `Cc1ccc(C)c(OCCCC(C)(C)C(=O)O)c1`, for which, in test [11], the result was inactive.

Consider `N[C@@H](C(=O)N[C@@H]1C(=O)N2C(C(=O)O)=C(Cl)CS[C@H]12)c1ccccc1`, for which the z-score in test [10] was -0.232 (inactive).

As for `CCn1cc(C(=O)O)c(=O)c2cc(F)c(N3CCN(C)CC3)cc21`, in test [10], the z-score was -1.05 (inactive). Moreover, the inhibition in test [14] (at 0.5 µM) was -41.2% (inactive) and 7.78% (inactive); in test [14] (measured here: combination with BGB at IC20, at 0.5 µM), -48.5% and 10.5%; in test [14] (measured here: combination with cisplatin at IC20, at 0.5 µM), -57.7% and 40.3%; in [15] (at 0.5 µM), -16.4% (inactive) and 1.14% (inactive); in test [15] (measured here: combo with BGB at IC20, at 0.5 µM), -17.4% and 6.49%; in test [15] (measured here: combo with cisplatin at IC20, at 0.5 µM), -24.9% and -8.23%. Moreover, the inhibition was -8.81% (inactive) and 8.67% (inactive) in test [16] (at 0.5 µM); -24.8% and -1.17% in test [16] (measured here: inhibition with BGB combination, at 0.05 µM); -21.6% and 2.48% in [16] (measured here: inhibition with cisplatin combination, at 0.05 µM); -5.46% (inactive) and 1.79% (inactive) in test [17] (at 0.5 µM); 3.08% and 3.79% in [17] (measured here: combination with cisplatin, at 0.5 µM); -14.9% and -26.1% in [17] (measured here: combination with cisplatin, at 5 µM). Further, the inhibition in test [18] (BGB combination, concentration series, at 5 µM) was -6.71% and 0.813%; in test [18] (at 0.5 µM), -17.9% (inactive) and 5.05% (inactive); in [18] (cisplatin combination, concentration series, at 5 µM), -12.6% and 1.69%; in test [19] (at 0.5 µM), -3.63% (inactive) and -0.44% (inactive); in test [19] (measured here: combo with BGB IC20, at 0.5 µM), 1.4% and 4.59%; in test [19] (measured here: combo with cisplatin IC20, at 0.5 µM), -18.3% and 1.72%.

For `Cc1onc(-c2c(Cl)cccc2Cl)c1C(=O)N[C@@H]1C(=O)N2[C@@H]1SC(C)(C)[C@@H]2C(=O)O`, in test [13], the fluorescence slope change is 74.3% (active).

For the compound `Nc1ncn([C@@H]2O[C@H](CO)[C@@H](O)[C@H]2O)c(=O)n1`, in [4], the parasite load remaining was 162% (inactive) and 170% (inactive) and 176% (inactive); the viability is 101% and 77.2% and 95%. The AC50 in test [9] was 1.66 µM (active). The AC50 in test [11] is 2.09 µM (active). In [20], the SSMD turned out to be 1.14, the cell count was 7120 and the plate-normalised HSF1 focus index was 1.04 (inactive).

As for `CCc1nc(N)nc(N)c1-c1ccc(Cl)cc1`, the growth inhibition in test [1] was 0% (inactive) and -1% (inactive); in [3] it was 94% (active) and 93% (active). In addition, the inhibition in test [2] is -5% (inactive) and 5% (inactive).

Regarding `OC(CCN1CCCC1)(c1ccccc1)C1CCCCC1` (stereo unspecified), the fluorescence slope change in test [13] was 70.5% (active).

In the case of `Clc1ccc2c(c1)C(N1CCNCC1)=Nc1ccccc1O2`, the fluorescence slope change in test [13] is 156% (active).

On to `NC(=O)c1cnccn1`, for which, in [13], the fluorescence slope change was 13.7% (inactive). The outcome in test [9] and in test [11] was inactive.

For the origin of these results see PubChem BioAssay.
